Test results reported in the supplement of paper PMC13094657.
Structures can show the parent of a compound that is named as a salt. ± gives the standard deviation of the averaged measurements.

Key:
MDA-MB-231 [1] = test: cell viability relative to vehicle unstimulated control (fraction); higher = more viable cells; settings: pre-treatment time: 18 h then 24 h IFNg/TNF
MDA-MB-231 [2] = test: kynurenine production, fold change vs DMSO IFNg/TNF control; higher = more kynurenine produced (less inhibition); settings: pre-treatment time: 18 h then 24 h IFNg/TNF
Procedure, shortened: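 In 96-well plates, MDA-MB-231 cells (7 × 10^4/well) were given 24 h to settle, pre-treated for 18 h with each natural product in 0.1% DMSO, and stimulated for 24 h with IFNγ (1 U/ml) and TNF (6.25 ng/ml) at 37°C. Supernatants were processed with trichloroacetic acid and p-dimethylaminobenzaldehyde and read at 492 nm against 0–100 μM standards. In the first screening round, kynurenine production, as fold change over same-plate cytokine-stimulated vehicle wells, was averaged over duplicate plates.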
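Wherever cell viability relative to vehicle unstimulated control is given: viability of the cells left after supernatant collection, read with Deep Blue dye added for 4 h, as absorbance at 570 nm minus 600 nm.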

C=C1C[C@@]23CC[C@H]4[C@@](C)(CCC[C@@]4(C)C(=O)O)[C@@H]2CC[C@@H]1C3 [Kaurenoic acid] (compound dose: 10 uM)
cell viability (MDA-MB-231 [1]): 1.006 ± 0.0069 | kynurenine production (MDA-MB-231 [2]): 0.878 ± 0.12

CC1(C)CC[C@]2(CO)CC[C@]3(C)C(=CC[C@@H]4[C@@]5(C)CC[C@H](O)C(C)(C)[C@@H]5CC[C@]43C)[C@@H]2C1 [Erythrodiol] (compound dose: 10 uM)
cell viability (MDA-MB-231 [1]): 1.08 ± 0.031 | kynurenine production (MDA-MB-231 [2]): 0.842 ± 0.14

CC1CCC(C(C)C)C(O)C1 [(1R,2S,5R)-(-)-menthol] (compound dose: 10 uM)
cell viability (MDA-MB-231 [1]): 0.935 ± 0.035 | kynurenine production (MDA-MB-231 [2]): 0.806 ± 0.069

COC(=O)C[C@](O)(CCCC(C)(C)O)C(=O)O[C@@H]1C(OC)=C[C@]23CCCN2CCc2cc4c(cc2[C@H]13)OCO4 [Homoharringtonine] (compound dose: 10 uM)
cell viability (MDA-MB-231 [1]): 0.382 | kynurenine production (MDA-MB-231 [2]): 0.125 ± 0.08

C[C@H](CC[C@@H](O[C@@H]1O[C@H](CO[C@@H]2O[C@H](CO)[C@@H](O)[C@H](O)[C@H]2O)[C@@H](O)[C@H](O)[C@H]1O[C@@H]1O[C@H](CO)[C@@H](O)[C@H](O)[C@H]1O)C(C)(C)O)[C@H]1CC[C@@]2(C)[C@@H]3CC=C4[C@@H](CC[C@H](O[C@@H]5O[C@H](CO[C@@H]6O[C@H](CO)[C@@H](O)[C@H](O)[C@H]6O)[C@@H](O)[C@H](O)[C@H]5O)C4(C)C)[C@]3(C)[C@H](O)C[C@]12C [Mogroside V] (compound dose: 10 uM)
cell viability (MDA-MB-231 [1]): 0.989 ± 0.021 | kynurenine production (MDA-MB-231 [2]): 0.968 ± 0.19

CC(=O)OCC1=CCC2C(C=C(C)C(=O)C3(OC(C)=O)CC(C)C(OC(=O)c4ccccc4)C3C1OC(C)=O)C2(C)C (stereo not drawn) [Euphorbia factor L7b] (compound dose: 10 uM)
cell viability (MDA-MB-231 [1]): 1.07 ± 0.03 | kynurenine production (MDA-MB-231 [2]): 0.936 ± 0.035

COc1ccc2cc3[n+](cc2c1OC)CCc1cc2c(cc1-3)OCO2 [Berberine] (compound dose: 10 uM)
cell viability (MDA-MB-231 [1]): 0.8829 ± 0.0012 | kynurenine production (MDA-MB-231 [2]): 0.807 ± 0.11

CSC(=O)OCC1=C[C@@H]2OC(=O)C3=CO[C@@H](O[C@@H]4O[C@H](CO)[C@@H](O)[C@H](O)[C@H]4O)[C@H]1[C@@H]32 [Paederoside] (compound dose: 10 uM)
cell viability (MDA-MB-231 [1]): 1.14 ± 0.027 | kynurenine production (MDA-MB-231 [2]): 0.937 ± 0.11

C=C1C[C@@]23CC[C@H]4[C@@](C)(CCC[C@@]4(C)C(=O)O[C@@H]4O[C@H](CO)[C@@H](O)[C@H](O)[C@H]4O[C@@H]4O[C@H](CO)[C@@H](O)[C@H](O)[C@H]4O)[C@@H]2CC[C@]1(O[C@@H]1O[C@H](CO)[C@@H](O)[C@H](O[C@@H]2O[C@H](CO)[C@@H](O)[C@H](O)[C@H]2O)[C@H]1O[C@@H]1O[C@H](CO)[C@@H](O)[C@H](O)[C@H]1O)C3 [Rebaudioside D] (compound dose: 10 uM)
cell viability (MDA-MB-231 [1]): 0.931 ± 0.038 | kynurenine production (MDA-MB-231 [2]): 0.9927 ± 0.0066

Cc1coc2c1C(=O)C(=O)c1c-2ccc2c(C)cccc12 [Tanshinone I] (compound dose: 2 uM)
cell viability (MDA-MB-231 [1]): 0.921 ± 0.029 | kynurenine production (MDA-MB-231 [2]): 0.643 ± 0.14

CC(=O)OCC1=CO[C@@H](OC(=O)CC(C)C)[C@H]2C1=C[C@H](OC(=O)CC(C)(C)OC(C)=O)[C@]21CO1 [Acevaltrate] (compound dose: 10 uM)
cell viability (MDA-MB-231 [1]): 0.474 ± 0.047 | kynurenine production (MDA-MB-231 [2]): 0.171 ± 0.011

CC1(C)CCC[C@](C)([C@H]2CC[C@]3(C)[C@@H]2[C@H](O)C[C@@H]2[C@@]4(C)CC[C@H](O)C(C)(C)[C@@H]4CC[C@]23C)O1 [Panaxadiol] (compound dose: 10 uM)
cell viability (MDA-MB-231 [1]): 1.04 ± 0.013 | kynurenine production (MDA-MB-231 [2]): 0.719 ± 0.088

COC(=O)c1cccnc1 [Methyl nicotinate] (compound dose: 10 uM)
cell viability (MDA-MB-231 [1]): 0.974 ± 0.037 | kynurenine production (MDA-MB-231 [2]): 0.874 ± 0.23

OCC1=C[C@@H](O)[C@@H]2C=CO[C@@H](O[C@@H]3O[C@H](CO)[C@@H](O)[C@H](O)[C@H]3O)[C@H]12 [Aucubin] (compound dose: 10 uM)
cell viability (MDA-MB-231 [1]): 1.01 ± 0.02 | kynurenine production (MDA-MB-231 [2]): 0.87 ± 0.041

CC(C)=C[C@H]1C[C@](C)(O)[C@H]2[C@H]3CC[C@@H]4[C@@]5(C)CC[C@H](O[C@@H]6O[C@H](CO)[C@@H](O)[C@H](O[C@@H]7O[C@H](CO)[C@@H](O)[C@H](O)[C@H]7O)[C@H]6O[C@@H]6O[C@@H](CO)[C@H](O)[C@H]6O)C(C)(C)[C@@H]5CC[C@@]4(C)[C@@]34CO[C@@]2(C4)O1 [Bacoside A3] (compound dose: 10 uM)
cell viability (MDA-MB-231 [1]): 0.944 ± 0.034 | kynurenine production (MDA-MB-231 [2]): 0.672 ± 0.11

CCCCC/C=C\C=C\C(=O)O[C@H]1C(C)=C[C@]23C(=O)[C@@H](C=C(CO)[C@@H](O)[C@]12O)[C@H]1[C@@H](C[C@H]3C)C1(C)C [3-O-(2'E,4'ZDecadienoyl) ingenol] (compound dose: 10 uM)
cell viability (MDA-MB-231 [1]): 1 ± 0.09 | kynurenine production (MDA-MB-231 [2]): 1.022 ± 0.0084

COC(=O)[C@]12OC[C@]34[C@H]([C@@H](O)[C@@H]1O)[C@@]1(C)CC(=O)C(O)=C(C)[C@@H]1C[C@H]3OC(=O)[C@H](OC(=O)C=C(C)C)[C@@H]24 [Brusatol] (compound dose: 10 uM)
cell viability (MDA-MB-231 [1]): 0.432 ± 0.034 | kynurenine production (MDA-MB-231 [2]): 0.1176 ± 0.00049

Cc1cc(O)c2c(c1)C(=O)c1cc(O)cc(O[C@@H]3O[C@H](CO)[C@@H](O)[C@H](O)[C@H]3O)c1C2=O [Emodin-8-glucoside] (compound dose: 10 uM)
cell viability (MDA-MB-231 [1]): 0.9845 ± 0.0046 | kynurenine production (MDA-MB-231 [2]): 0.872 ± 0.14

CC(CC(=O)C[C@](C)(O)[C@H]1CC(=O)[C@@]2(C)C3=C(C(=O)C[C@]12C)[C@@]1(C)CCC(=O)C(C)(C)[C@@H]1C[C@@H]3O)C(=O)O (stereo partly drawn) [Ganoderic acid N] (compound dose: 10 uM)
cell viability (MDA-MB-231 [1]): 1.03 ± 0.053 | kynurenine production (MDA-MB-231 [2]): 0.857 ± 0.12

C[C@H]1O[C@@H](Oc2c(-c3cc(O)c(O)c(O)c3)oc3cc(O)cc(O)c3c2=O)[C@@H](O)[C@@H](O)[C@@H]1O [Myricitrin] (compound dose: 10 uM)
cell viability (MDA-MB-231 [1]): 0.988 ± 0.021 | kynurenine production (MDA-MB-231 [2]): 0.694 ± 0.16

CC(C)=CCC[C@](C)(O)[C@H]1CC[C@]2(C)[C@@H]1[C@H](O)C[C@@H]1[C@@]3(C)CC[C@H](O)C(C)(C)[C@@H]3[C@@H](O[C@@H]3O[C@H](CO)[C@@H](O)[C@H](O)[C@H]3O[C@@H]3O[C@@H](C)[C@H](O)[C@@H](O)[C@H]3O)C[C@]12C [Ginsenoside Rg2] (compound dose: 10 uM)
cell viability (MDA-MB-231 [1]): 1.01 ± 0.095 | kynurenine production (MDA-MB-231 [2]): 0.974 ± 0.061

C[C@@H]1O[C@@H](O[C@H]2[C@H](OC(=O)[C@]34CCC(C)(C)C[C@H]3C3=CC[C@@H]5[C@@]6(C)C[C@H](O)[C@H](O[C@@H]7O[C@H](CO)[C@@H](O)[C@H](O)[C@H]7O)C(CO)(CO)[C@@H]6CC[C@@]5(C)[C@]3(C)C[C@H]4O)OC[C@H](O)[C@@H]2O)[C@H](O)[C@H](O)[C@H]1O[C@@H]1OC[C@@H](O)[C@H](O[C@@H]2OC[C@](O)(CO)[C@H]2O)[C@H]1O [Platycodin D] (compound dose: 10 uM)
cell viability (MDA-MB-231 [1]): 0.609 ± 0.21 | kynurenine production (MDA-MB-231 [2]): 0.354 ± 0.065

C[C@@H]1[C@H]2[C@H](O[C@@H]3O[C@H](CO)[C@@H](O)[C@H](O)[C@H]3O)OC=C(C(=O)O)[C@H]2C[C@@H]1O [Loganic acid] (compound dose: 10 uM)
cell viability (MDA-MB-231 [1]): 0.999 ± 0.016 | kynurenine production (MDA-MB-231 [2]): 1.01 ± 0.16

C=C1C[C@@]23CC[C@H]4[C@@](C)(CCC[C@@]4(C)C(=O)O[C@@H]4O[C@H](CO)[C@@H](O)[C@H](O[C@@H]5O[C@H](CO)[C@@H](O)[C@H](O)[C@H]5O)[C@H]4O[C@@H]4O[C@H](CO)[C@@H](O)[C@H](O)[C@H]4O)[C@@H]2CC[C@]1(O[C@@H]1O[C@H](CO)[C@@H](O)[C@H](O[C@@H]2O[C@H](CO)[C@@H](O)[C@H](O)[C@H]2O)[C@H]1O[C@@H]1O[C@H](CO)[C@@H](O)[C@H](O)[C@H]1O)C3 [Rebaudioside M] (compound dose: 10 uM)
cell viability (MDA-MB-231 [1]): 0.939 ± 0.012 | kynurenine production (MDA-MB-231 [2]): 0.742 ± 0.12

C[C@H](CC(=O)C[C@@H](C)[C@H]1C[C@H](O)[C@@]2(C)C3=C(C(=O)C[C@]12C)[C@@]1(C)CCC(=O)C(C)(C)[C@@H]1C[C@@H]3O)C(=O)O [Ganoderic acid A] (compound dose: 10 uM)
cell viability (MDA-MB-231 [1]): 0.889 ± 0.073 | kynurenine production (MDA-MB-231 [2]): 0.857 ± 0.073

C[n+]1cccc(C(=O)[O-])c1 [Trigonelline hydrochloride] (compound dose: 10 uM)
cell viability (MDA-MB-231 [1]): 0.913 | kynurenine production (MDA-MB-231 [2]): 0.906 ± 0.16

C/C1=C\CC[C@]23O[C@H]2[C@@H](OC3=O)c2c(C)coc2C1 [Linderane] (compound dose: 10 uM)
cell viability (MDA-MB-231 [1]): 0.985 ± 0.032 | kynurenine production (MDA-MB-231 [2]): 0.942 ± 0.096

C[C@@H]1CC[C@]2(C(=O)O)CC[C@]3(C)C(=CC[C@@H]4[C@@]5(C)CC[C@H](O)[C@@](C)(CO)[C@@H]5CC[C@]43C)[C@@H]2[C@]1(C)O [Rotundic acid] (compound dose: 10 uM)
cell viability (MDA-MB-231 [1]): 0.8829 ± 0.0033 | kynurenine production (MDA-MB-231 [2]): 0.929 ± 0.021

CC1=CC23C(=O)C(C=C4COC(C)(C)OC4C24OC(C)(C)OC14)C1C(CC3C)C1(C)C (stereo not drawn) [Ingenol-3,4,5,20-diacetonide] (compound dose: 10 uM)
cell viability (MDA-MB-231 [1]): 1.09 ± 0.23 | kynurenine production (MDA-MB-231 [2]): 0.893 ± 0.14

COc1cc2ccc(=O)oc2cc1O[C@@H]1O[C@H](CO)[C@@H](O)[C@H](O)[C@H]1O [Scopolin] (compound dose: 10 uM)
cell viability (MDA-MB-231 [1]): 1.015 ± 0.0034 | kynurenine production (MDA-MB-231 [2]): 1.22 ± 0.16

CC(=O)OCc1cocc2c(C=O)ccc1-2 [Baldrinal] (compound dose: 10 uM)
cell viability (MDA-MB-231 [1]): 1.006 ± 0.006 | kynurenine production (MDA-MB-231 [2]): 0.785 ± 0.064

COC(=O)C1=C2CCOC3=C2C2=C1C(=O)[C@@H]1C[C@H]4N(C[C@@H](CC3)[C@@]24C)C[C@H]1C [Daphnicyclidin D] (compound dose: 10 uM)
cell viability (MDA-MB-231 [1]): 0.948 ± 0.076 | kynurenine production (MDA-MB-231 [2]): 0.831 ± 0.18

CC=C1[C@H](O[C@@H]2O[C@H](CO)[C@@H](O)[C@H](O)[C@H]2O)OC=C(C(=O)OC)[C@H]1CC(=O)OC[C@H]1O[C@@H](OCCc2ccc(O)cc2)[C@H](O)[C@@H](O)[C@@H]1O (stereo in doubt) [Specnuezhenide] (compound dose: 10 uM)
cell viability (MDA-MB-231 [1]): 1 ± 0.026 | kynurenine production (MDA-MB-231 [2]): 0.905 ± 0.21

CC(C)=CCC[C@@H](C)CC=O [Citronellal] (compound dose: 10 uM)
cell viability (MDA-MB-231 [1]): 1.067 ± 0.0084 | kynurenine production (MDA-MB-231 [2]): 1.22 ± 0.043
